Our source for the binding signal values is PMC11006913.

Common to all, as to assay: PBM; 200 nM protein, PBS
Conditions in all cases: dsDNA, one strand shown

The target of assay [1] is HOXB9 (Homo sapiens, UniProt P17482 171-250, T197M).
The target in assay [2] is HOXA4 (Homo sapiens, UniProt Q00056 201-287, W262R).
Assay [3] addresses HOXC9 (Homo sapiens, UniProt P31274 178-260, K195R).
For the next assay, the target named is T1, VENTX (Homo sapiens, UniProt O95231 78-163).
T1 sequence: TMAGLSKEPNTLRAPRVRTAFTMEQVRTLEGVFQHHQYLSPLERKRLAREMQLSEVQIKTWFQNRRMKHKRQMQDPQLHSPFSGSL

Assay [4] has as its target HOXA7 (Homo sapiens, UniProt P31268 116-202).
Assay [5] has as its target HOXC10 (Homo sapiens, UniProt Q9NYD6 254-340).
Assay [6] addresses HOXB6 (Homo sapiens, UniProt P17509 132-218, K202E).
Assay [7] concerns the target HOXB9 (Homo sapiens, UniProt P17482 171-250).
The target in assay [8] is HOXC9 (Homo sapiens, UniProt P31274 178-260).
Assay [9] deals with HOXC9 (Homo sapiens, UniProt P31274 178-260, R193K).
For assay [10], the target named is HOXA4 (Homo sapiens, UniProt Q00056 201-287).
In assay [11] the target is HOXC10 (Homo sapiens, UniProt Q9NYD6 254-340, K271E).
For the next assay, the target named is VAX1 (Homo sapiens, UniProt Q5SQQ9 86-172).
In assay [12] the target is HOXB9 (Homo sapiens, UniProt P17482 171-250, R186Q).
Assay [13] concerns the target HOXC9 (Homo sapiens, UniProt P31274 178-260, R222W).
Another assay has as its target T2, PAX4 (Homo sapiens, UniProt O43316 9-242, R227W).
T2 sequence: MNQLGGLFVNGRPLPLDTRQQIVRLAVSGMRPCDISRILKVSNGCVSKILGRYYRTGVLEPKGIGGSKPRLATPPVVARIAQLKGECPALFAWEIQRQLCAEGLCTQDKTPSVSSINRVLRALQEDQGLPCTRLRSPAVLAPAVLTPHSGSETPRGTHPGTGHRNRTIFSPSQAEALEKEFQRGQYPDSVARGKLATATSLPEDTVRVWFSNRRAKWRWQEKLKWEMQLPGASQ

Assay [14] has as its target HOXA2 (Homo sapiens, UniProt O43364 129-215, Y150S).
The target in assay [15] is HOXA7 (Homo sapiens, UniProt P31268 116-202, W177C).
Assay [16] deals with HOXA2 (Homo sapiens, UniProt O43364 129-215).
Assay [17] has as its target HOXB6 (Homo sapiens, UniProt P17509 132-218).

HOXC9 (Homo sapiens, UniProt P31274 178-260, R193K), sequence (P31274 178-260 R193K): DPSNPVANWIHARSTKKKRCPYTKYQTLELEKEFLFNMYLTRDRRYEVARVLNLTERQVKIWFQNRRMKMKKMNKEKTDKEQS
HOXB6 (Homo sapiens, UniProt P17509 132-218, K202E), sequence (P17509 132-218 K202E): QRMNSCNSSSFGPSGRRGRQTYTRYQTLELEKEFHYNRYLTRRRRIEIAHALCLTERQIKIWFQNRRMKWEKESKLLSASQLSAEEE
HOXC9 (Homo sapiens, UniProt P31274 178-260, R222W), sequence (P31274 178-260 R222W): as the sequence (P31274 178-260 R193K) above, with K16R, R45W counted along it
HOXC9 (Homo sapiens, UniProt P31274 178-260, K195R), sequence (P31274 178-260 K195R): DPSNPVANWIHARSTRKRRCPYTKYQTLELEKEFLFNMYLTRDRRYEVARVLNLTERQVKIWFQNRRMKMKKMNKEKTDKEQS
HOXA4 (Homo sapiens, UniProt Q00056 201-287, W262R), sequence (Q00056 201-287 W262R): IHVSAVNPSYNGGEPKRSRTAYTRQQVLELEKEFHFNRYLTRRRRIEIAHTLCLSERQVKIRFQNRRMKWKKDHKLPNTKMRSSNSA
HOXA2 (Homo sapiens, UniProt O43364 129-215), sequence (O43364 129-215): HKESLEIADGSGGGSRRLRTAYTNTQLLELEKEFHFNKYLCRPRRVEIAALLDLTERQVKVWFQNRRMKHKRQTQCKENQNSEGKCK
HOXA7 (Homo sapiens, UniProt P31268 116-202, W177C), sequence (P31268 116-202 W177C): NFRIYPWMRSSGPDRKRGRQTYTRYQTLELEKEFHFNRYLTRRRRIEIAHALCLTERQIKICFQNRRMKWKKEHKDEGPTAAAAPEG
HOXA2 (Homo sapiens, UniProt O43364 129-215, Y150S), sequence (O43364 129-215 Y150S): as the sequence (O43364 129-215) above, with Y22S counted along it
HOXA4 (Homo sapiens, UniProt Q00056 201-287), sequence (Q00056 201-287): as the sequence (Q00056 201-287 W262R) above, with R62W counted along it
HOXB9 (Homo sapiens, UniProt P17482 171-250, T197M), sequence (P17482 171-250 T197M): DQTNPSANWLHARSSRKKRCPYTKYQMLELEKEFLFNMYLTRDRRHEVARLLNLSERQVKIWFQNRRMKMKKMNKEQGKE
HOXC10 (Homo sapiens, UniProt Q9NYD6 254-340, K271E), sequence (Q9NYD6 254-340 K271E): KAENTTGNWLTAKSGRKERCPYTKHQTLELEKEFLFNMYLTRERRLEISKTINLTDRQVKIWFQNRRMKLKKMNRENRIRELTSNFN
VAX1, sequence (Q5SQQ9 86-172): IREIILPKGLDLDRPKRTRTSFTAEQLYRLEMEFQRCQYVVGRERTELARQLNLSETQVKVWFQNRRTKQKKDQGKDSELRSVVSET
HOXA7 (Homo sapiens, UniProt P31268 116-202), sequence (P31268 116-202): as the sequence (P31268 116-202 W177C) above, with C62W counted along it
HOXB6 (Homo sapiens, UniProt P17509 132-218), sequence (P17509 132-218): as the sequence (P17509 132-218 K202E) above, with E71K counted along it
HOXC9 (Homo sapiens, UniProt P31274 178-260), sequence (P31274 178-260): as the sequence (P31274 178-260 R193K) above, with K16R counted along it
HOXB9 (Homo sapiens, UniProt P17482 171-250, R186Q), sequence (P17482 171-250 R186Q): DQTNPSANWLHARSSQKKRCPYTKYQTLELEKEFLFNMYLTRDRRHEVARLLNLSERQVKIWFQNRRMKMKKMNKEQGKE
HOXB9 (Homo sapiens, UniProt P17482 171-250), sequence (P17482 171-250): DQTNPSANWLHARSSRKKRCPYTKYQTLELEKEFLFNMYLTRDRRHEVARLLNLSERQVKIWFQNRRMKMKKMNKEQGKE
HOXC10 (Homo sapiens, UniProt Q9NYD6 254-340), sequence (Q9NYD6 254-340): as the sequence (Q9NYD6 254-340 K271E) above, with E18K counted along it

Turning to TAATTATA, the binding signal is 10.3 upbm affinity estimate (log intensity, higher = more binding, comparable within an allelic series) with HOXB9 [1]; 10.8 upbm affinity estimate (log intensity, higher = more binding, comparable within an allelic series) with HOXA4 [2]; 12.8 upbm affinity estimate (log intensity, higher = more binding, comparable within an allelic series) with HOXC9 [3]; 12.4 upbm affinity estimate (log intensity, higher = more binding, comparable within an allelic series) with VENTX; 11.8 upbm affinity estimate (log intensity, higher = more binding, comparable within an allelic series) in the assay with HOXA7 [4]; 12.3 upbm affinity estimate (log intensity, higher = more binding, comparable within an allelic series) with HOXC10 [5]. For the same sequence, the binding signal was 10.3 upbm affinity estimate (log intensity, higher = more binding, comparable within an allelic series) with HOXB6 [6]; 11.9 upbm affinity estimate (log intensity, higher = more binding, comparable within an allelic series) with HOXB9 [7]; 12.8 upbm affinity estimate (log intensity, higher = more binding, comparable within an allelic series) with HOXC9 [8]; 12.7 upbm affinity estimate (log intensity, higher = more binding, comparable within an allelic series) with HOXC9 [9]; 14.2 upbm affinity estimate (log intensity, higher = more binding, comparable within an allelic series) with HOXA4 [10]; 12.2 upbm affinity estimate (log intensity, higher = more binding, comparable within an allelic series) in the assay with HOXC10 [11]. In addition, the binding signal in the assay with VAX1 was 13.3 upbm affinity estimate (log intensity, higher = more binding, comparable within an allelic series); with HOXB9 [12], 11.6 upbm affinity estimate (log intensity, higher = more binding, comparable within an allelic series); in the assay with HOXC9 [13], 11.2 upbm affinity estimate (log intensity, higher = more binding, comparable within an allelic series); in the assay with PAX4, 11.1 upbm affinity estimate (log intensity, higher = more binding, comparable within an allelic series); with HOXA2 [14] it was 11.1 upbm affinity estimate (log intensity, higher = more binding, comparable within an allelic series); in the assay with HOXA7 [15], 9 upbm affinity estimate (log intensity, higher = more binding, comparable within an allelic series). Also, the binding signal with HOXA2 [16] was 13 upbm affinity estimate (log intensity, higher = more binding, comparable within an allelic series); with HOXB6 [17] it was 12.3 upbm affinity estimate (log intensity, higher = more binding, comparable within an allelic series).

AATTAGTC: the binding signal in the assay with PAX4 was 10.9 upbm affinity estimate (log intensity, higher = more binding, comparable within an allelic series).

As for CTAATTGA, the binding signal was 10.5 upbm affinity estimate (log intensity, higher = more binding, comparable within an allelic series) in the assay with HOXA4 [2]; 12.8 upbm affinity estimate (log intensity, higher = more binding, comparable within an allelic series) with VENTX; 13.9 upbm affinity estimate (log intensity, higher = more binding, comparable within an allelic series) with HOXA4 [10]; 13.5 upbm affinity estimate (log intensity, higher = more binding, comparable within an allelic series) with VAX1; 10.7 upbm affinity estimate (log intensity, higher = more binding, comparable within an allelic series) with PAX4; 10.6 upbm affinity estimate (log intensity, higher = more binding, comparable within an allelic series) in the assay with HOXA2 [14]. The binding signal with HOXA2 [16] is 12.6 upbm affinity estimate (log intensity, higher = more binding, comparable within an allelic series).

Consider CCCTACGG, for which the binding signal with HOXA4 [2] is 9.76 upbm affinity estimate (log intensity, higher = more binding, comparable within an allelic series); in the assay with HOXC9 [3] it was 9.6 upbm affinity estimate (log intensity, higher = more binding, comparable within an allelic series); in the assay with VENTX, 8.36 upbm affinity estimate (log intensity, higher = more binding, comparable within an allelic series); with HOXC9 [8], 9.63 upbm affinity estimate (log intensity, higher = more binding, comparable within an allelic series); with HOXC9 [9] it was 9.67 upbm affinity estimate (log intensity, higher = more binding, comparable within an allelic series); with HOXA4 [10], 9.86 upbm affinity estimate (log intensity, higher = more binding, comparable within an allelic series). For the same sequence, the binding signal with HOXC9 [13] is 9.62 upbm affinity estimate (log intensity, higher = more binding, comparable within an allelic series).

On to CTAATTAC, for which the binding signal with HOXB9 [1] was 10.1 upbm affinity estimate (log intensity, higher = more binding, comparable within an allelic series); with HOXA4 [2], 10.8 upbm affinity estimate (log intensity, higher = more binding, comparable within an allelic series); with VENTX, 13.2 upbm affinity estimate (log intensity, higher = more binding, comparable within an allelic series); with HOXA7 [4], 11.9 upbm affinity estimate (log intensity, higher = more binding, comparable within an allelic series); with HOXB6 [6], 10 upbm affinity estimate (log intensity, higher = more binding, comparable within an allelic series); with HOXA4 [10], 14.2 upbm affinity estimate (log intensity, higher = more binding, comparable within an allelic series). Besides, the binding signal in the assay with HOXC10 [11] is 12 upbm affinity estimate (log intensity, higher = more binding, comparable within an allelic series); in the assay with VAX1, 14 upbm affinity estimate (log intensity, higher = more binding, comparable within an allelic series); with PAX4, 11.1 upbm affinity estimate (log intensity, higher = more binding, comparable within an allelic series); in the assay with HOXA2 [14] it was 10.9 upbm affinity estimate (log intensity, higher = more binding, comparable within an allelic series); with HOXA7 [15] it was 8.84 upbm affinity estimate (log intensity, higher = more binding, comparable within an allelic series); in the assay with HOXA2 [16] it was 13.4 upbm affinity estimate (log intensity, higher = more binding, comparable within an allelic series). In addition, the binding signal in the assay with HOXB6 [17] was 12.3 upbm affinity estimate (log intensity, higher = more binding, comparable within an allelic series).

In the case of CAATTAAC, the binding signal in the assay with HOXB9 [1] was 9.98 upbm affinity estimate (log intensity, higher = more binding, comparable within an allelic series); in the assay with HOXA4 [2], 10.6 upbm affinity estimate (log intensity, higher = more binding, comparable within an allelic series); with HOXC9 [3] it was 12.5 upbm affinity estimate (log intensity, higher = more binding, comparable within an allelic series); in the assay with VENTX, 12.8 upbm affinity estimate (log intensity, higher = more binding, comparable within an allelic series); with HOXA7 [4] it was 11.5 upbm affinity estimate (log intensity, higher = more binding, comparable within an allelic series); with HOXB6 [6] it was 9.99 upbm affinity estimate (log intensity, higher = more binding, comparable within an allelic series). The binding signal with HOXC9 [8] is 12.6 upbm affinity estimate (log intensity, higher = more binding, comparable within an allelic series); in the assay with HOXC9 [9], 12.5 upbm affinity estimate (log intensity, higher = more binding, comparable within an allelic series); in the assay with HOXA4 [10], 13.9 upbm affinity estimate (log intensity, higher = more binding, comparable within an allelic series); with HOXC10 [11], 11.8 upbm affinity estimate (log intensity, higher = more binding, comparable within an allelic series); with VAX1, 13 upbm affinity estimate (log intensity, higher = more binding, comparable within an allelic series); with HOXB9 [12], 11.4 upbm affinity estimate (log intensity, higher = more binding, comparable within an allelic series). Further, the binding signal was 10.9 upbm affinity estimate (log intensity, higher = more binding, comparable within an allelic series) in the assay with HOXC9 [13]; 10.8 upbm affinity estimate (log intensity, higher = more binding, comparable within an allelic series) in the assay with PAX4; 10.8 upbm affinity estimate (log intensity, higher = more binding, comparable within an allelic series) in the assay with HOXA2 [14]; 8.75 upbm affinity estimate (log intensity, higher = more binding, comparable within an allelic series) with HOXA7 [15]; 12.3 upbm affinity estimate (log intensity, higher = more binding, comparable within an allelic series) with HOXA2 [16]; 12 upbm affinity estimate (log intensity, higher = more binding, comparable within an allelic series) with HOXB6 [17].
